Assay results reported in PMC8384837, “Expanding the binding specificity for RNA recognition by a PUF domain”.
Numbering of substitutions follows the chain as printed.

Tests used:
Assay in all cases: yeast three-hybrid, YBZ-1, SC-Leu-His + 0.5 mM 3-AT, 4 days
Conditions in all cases: tags: N-Gal4 AD-HA kept; label: inside an RPR1-promoter hybrid RNA with tandem MS2 sites; ssRNA
PUM1 PUF domain R4-WGG = PUM1 PUF domain R4-WGG (Homo sapiens, UniProt Q14671 828-1176, N971W;H972G;Q975G)
Outline: (§1)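 Pumilio-1 PUF domain libraries, randomized (NNK) at the three base-contacting residues of each repeat, were co-expressed with matching RNA elements from a centromeric plasmid in strain YBZ-1 (LexA–MS2 coat fusion, HIS3 reporter). Transformants were plated on SC-Leu (input) and SC-Leu-His + 0.5 mM 3-AT (selection) for four days, and repeat regions were PCR-amplified and Illumina-sequenced. The interaction score is the log2 change in variant frequency from input to selection, with pseudocount 1 where absent.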

PUM1 PUF domain R4-DHA = PUM1 PUF domain R4-DHA (Homo sapiens, UniProt Q14671 828-1176, N971D;Q975A)
Outline: as §1

PUM1 PUF domain R4-LHH = PUM1 PUF domain R4-LHH (Homo sapiens, UniProt Q14671 828-1176, N971L;Q975H)
Outline: as §1

PUM1 PUF domain R5-RRF = PUM1 PUF domain R5-RRF (Homo sapiens, UniProt Q14671 828-1176, C1007R;Q1011F)
Outline: as §1

PUM1 PUF domain R5-RFW = PUM1 PUF domain R5-RFW (Homo sapiens, UniProt Q14671 828-1176, C1007R;R1008F;Q1011W)
Outline: as §1

PUM1 PUF domain R5-KYA = PUM1 PUF domain R5-KYA (Homo sapiens, UniProt Q14671 828-1176, C1007K;R1008Y;Q1011A)
Outline: as §1

PUM1 PUF domain R5-RAT = PUM1 PUF domain R5-RAT (Homo sapiens, UniProt Q14671 828-1176, C1007R;R1008A;Q1011T)
Outline: as §1

PUM1 PUF domain R5-CNH = PUM1 PUF domain R5-CNH (Homo sapiens, UniProt Q14671 828-1176, R1008N;Q1011H)
Outline: as §1

PUM1 PUF domain R8-RKV = PUM1 PUF domain R8-RKV (Homo sapiens, UniProt Q14671 828-1176, N1122R;Y1123K;Q1126V)
Outline: as §1

PUM1 PUF domain R8-LYL = PUM1 PUF domain R8-LYL (Homo sapiens, UniProt Q14671 828-1176, N1122L;Q1126L)
Outline: as §1

PUM1 PUF domain R8-KFL = PUM1 PUF domain R8-KFL (Homo sapiens, UniProt Q14671 828-1176, N1122K;Y1123F;Q1126L)
Outline: as §1

PUM1 PUF domain R7-RNR = PUM1 PUF domain R7-RNR (Homo sapiens, UniProt Q14671 828-1176, S1079R;E1083R)
Outline: as §1

PUM1 PUF domain R6-RYK = target: T1, PUM1 PUF domain R6-RYK (Homo sapiens, UniProt Q14671 828-1176, N1043R;Q1047K)
T1 sequence: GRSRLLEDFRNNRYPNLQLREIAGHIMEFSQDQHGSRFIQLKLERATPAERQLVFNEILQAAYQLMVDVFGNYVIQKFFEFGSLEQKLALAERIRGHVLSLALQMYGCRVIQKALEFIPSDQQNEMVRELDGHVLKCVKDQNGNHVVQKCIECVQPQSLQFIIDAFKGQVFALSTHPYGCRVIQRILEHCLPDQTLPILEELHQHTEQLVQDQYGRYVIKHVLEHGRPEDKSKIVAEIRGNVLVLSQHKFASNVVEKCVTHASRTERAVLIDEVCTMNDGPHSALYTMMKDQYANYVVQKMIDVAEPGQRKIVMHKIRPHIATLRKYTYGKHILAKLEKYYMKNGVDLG
Outline: as §1

PUM1 PUF domain R3-THE = PUM1 PUF domain R3-THE (Homo sapiens, UniProt Q14671 828-1176, C935T;R936H;Q939E)
Outline: as §1

PUM1 PUF domain R6-GWI = target: T2, PUM1 PUF domain R6-GWI (Homo sapiens, UniProt Q14671 828-1176, N1043G;Y1044W;Q1047I)
T2 sequence: T1 sequence with R216G, Y217W, K220I
Outline: as §1

PUM1 PUF domain R4-CRA = PUM1 PUF domain R4-CRA (Homo sapiens, UniProt Q14671 828-1176, N971C;H972R;Q975A)
Outline: as §1

PUM1 PUF domain R6-VWI = target: T3, PUM1 PUF domain R6-VWI (Homo sapiens, UniProt Q14671 828-1176, N1043V;Y1044W;Q1047I)
T3 sequence: T1 sequence with R216V, Y217W, K220I
Outline: as §1

PUM1 PUF domain R1-SRD = PUM1 PUF domain R1-SRD (Homo sapiens, UniProt Q14671 828-1176, Q867D)
Outline: as §1

PUM1 PUF domain R1-GCK = PUM1 PUF domain R1-GCK (Homo sapiens, UniProt Q14671 828-1176, S863G;R864C;Q867K)
Outline: as §1

PUM1 PUF domain R6-SRD = target: T4, PUM1 PUF domain R6-SRD (Homo sapiens, UniProt Q14671 828-1176, N1043S;Y1044R;Q1047D)
T4 sequence: T1 sequence with R216S, Y217R, K220D
Outline: as §1

Chain of PUM1 PUF domain R4-WGG (Q14671 828-1176 N971W/H972G/Q975G): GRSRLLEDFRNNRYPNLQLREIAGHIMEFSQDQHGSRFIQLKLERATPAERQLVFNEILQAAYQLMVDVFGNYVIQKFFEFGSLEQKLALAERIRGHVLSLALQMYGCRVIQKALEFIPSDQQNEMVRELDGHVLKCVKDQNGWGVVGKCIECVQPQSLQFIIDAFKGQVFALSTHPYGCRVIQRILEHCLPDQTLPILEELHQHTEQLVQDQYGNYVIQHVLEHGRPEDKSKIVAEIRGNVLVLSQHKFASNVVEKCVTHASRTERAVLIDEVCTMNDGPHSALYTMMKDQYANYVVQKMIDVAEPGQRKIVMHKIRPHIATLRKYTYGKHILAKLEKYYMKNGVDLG

Q: Which binding signal (PUM1 PUF domain R4-WGG) does the source give for “GGCUAGAACUAGUGGAUCCCCCGGCGCCCGGCGGCUCGAGCCCGGGUAAGUGUACAUAGUCUGCAUGCCGCCGGGCGCCAUGCCUGCAGGUCGACUCUAGAAAACAUG” here?
A: The binding signal was 3.3 log2 enrichment (interaction score).

Q: What about the binding signal (PUM1 PUF domain R4-DHA) of the same sequence?
A: Its binding signal is 5.96 log2 enrichment (interaction score).

Q: Which binding signal (PUM1 PUF domain R4-WGG) does the source give for “GGCUAGAACUAGUGGAUCCCCCGGCGCCCGGCGGCUCGAGCCCGGGUAAGUGUAUAUAGUCUGCAUGCCGCCGGGCGCCAUGCCUGCAGGUCGACUCUAGAAAACAUG” here?
A: The binding signal was 3.71 log2 enrichment (interaction score).

Q: What about the binding signal (PUM1 PUF domain R4-LHH) of the same sequence?
A: The binding signal was 4.06 log2 enrichment (interaction score).

Q: With “GGCUAGAACUAGUGGAUCCCCCGGCGCCCGGCGGCUCGAGCCCGGGUAAGUGUCAAUAGUCUGCAUGCCGCCGGGCGCCAUGCCUGCAGGUCGACUCUAGAAAACAUG” as the sequence, how does the binding signal (PUM1 PUF domain R5-RRF) read?
A: Its binding signal is 3.03 log2 enrichment (interaction score).

Q: And the binding signal (PUM1 PUF domain R5-RFW)?
A: Its binding signal is 3.42 log2 enrichment (interaction score).

Q: What about the binding signal (PUM1 PUF domain R5-KYA) of the same sequence?
A: Its binding signal is 3.04 log2 enrichment (interaction score).

Q: What about the binding signal (PUM1 PUF domain R5-RAT) of the same sequence?
A: The binding signal was 3.06 log2 enrichment (interaction score).

Q: Which results are given for “GGCUAGAACUAGUGGAUCCCCCGGCGCCCGGCGGCUCGAGCCCGGGUAAGUGUUAAUAGUCUGCAUGCCGCCGGGCGCCAUGCCUGCAGGUCGACUCUAGAAAACAUG”?
A: binding signal (PUM1 PUF domain R5-RRF): 3.3 log2 enrichment (interaction score); binding signal (PUM1 PUF domain R5-KYA): 4.12 log2 enrichment (interaction score); binding signal (PUM1 PUF domain R5-CNH): 2.78 log2 enrichment (interaction score); binding signal (PUM1 PUF domain R5-RAT): 1.36 log2 enrichment (interaction score)

Q: With “GGCUAGAACUAGUGGAUCCCCCGGCGCCCGGCGGCUCGAGCCCGGGUAAGCGUAAAUAGUCUGCAUGCCGCCGGGCGCCAUGCCUGCAGGUCGACUCUAGAAAACAUG” as the sequence, how does the binding signal (PUM1 PUF domain R8-RKV) read?
A: Its binding signal is 2.31 log2 enrichment (interaction score).

Q: And the binding signal (PUM1 PUF domain R8-LYL)?
A: The binding signal was 2.29 log2 enrichment (interaction score).

Q: What about the binding signal (PUM1 PUF domain R8-KFL) of the same sequence?
A: Its binding signal is 4.76 log2 enrichment (interaction score).

Q: How did the binding signal (PUM1 PUF domain R7-RNR) turn out when “GGCUAGAACUAGUGGAUCCCCCGGCGCCCGGCGGCUCGAGCCCGGGUAAGUUUAAAUAGUCUGCAUGCCGCCGGGCGCCAUGCCUGCAGGUCGACUCUAGAAAACAUG” was run?
A: The binding signal was 5.92 log2 enrichment (interaction score).

Q: How did the binding signal (PUM1 PUF domain R4-WGG) turn out when “GGCUAGAACUAGUGGAUCCCCCGGCGCCCGGCGGCUCGAGCCCGGGUAAGUGUAGAUAGUCUGCAUGCCGCCGGGCGCCAUGCCUGCAGGUCGACUCUAGAAAACAUG” was run?
A: Its binding signal is 1.6 log2 enrichment (interaction score).

Q: Which results are given for “GGCUAGAACUAGUGGAUCCCCCGGCGCCCGGCGGCUCGAGCCCGGGUAAGUGUAAAUAGUCUGCAUGCCGCCGGGCGCCAUGCCUGCAGGUCGACUCUAGAAAACAUG”?
A: binding signal (PUM1 PUF domain R8-LYL): 0.84 log2 enrichment (interaction score); binding signal (PUM1 PUF domain R4-WGG): 2.44 log2 enrichment (interaction score); binding signal (PUM1 PUF domain R5-RFW): 1.35 log2 enrichment (interaction score); binding signal (PUM1 PUF domain R6-RYK): 3.06 log2 enrichment (interaction score); binding signal (PUM1 PUF domain R5-KYA): 3.48 log2 enrichment (interaction score); binding signal (PUM1 PUF domain R3-THE): 2.11 log2 enrichment (interaction score); binding signal (PUM1 PUF domain R6-GWI): 2.34 log2 enrichment (interaction score); binding signal (PUM1 PUF domain R4-CRA): 3.82 log2 enrichment (interaction score)

Q: How did the binding signal (PUM1 PUF domain R6-VWI) turn out when “GGCUAGAACUAGUGGAUCCCCCGGCGCCCGGCGGCUCGAGCCCGGGUAAGUGAAAAUAGUCUGCAUGCCGCCGGGCGCCAUGCCUGCAGGUCGACUCUAGAAAACAUG” was run?
A: The binding signal was 5.74 log2 enrichment (interaction score).

Q: With “GGCUAGAACUAGUGGAUCCCCCGGCGCCCGGCGGCUCGAGCCCGGGUAAGUGUAAAUGGUCUGCAUGCCGCCGGGCGCCAUGCCUGCAGGUCGACUCUAGAAAACAUG” as the sequence, how does the binding signal (PUM1 PUF domain R1-SRD) read?
A: The binding signal was 3.35 log2 enrichment (interaction score).

Q: Which binding signal (PUM1 PUF domain R1-GCK) does the source give for “GGCUAGAACUAGUGGAUCCCCCGGCGCCCGGCGGCUCGAGCCCGGGUAAGUGUAAAUCGUCUGCAUGCCGCCGGGCGCCAUGCCUGCAGGUCGACUCUAGAAAACAUG” here?
A: The binding signal was 2.79 log2 enrichment (interaction score).

Q: How did the binding signal (PUM1 PUF domain R7-RNR) turn out when “GGCUAGAACUAGUGGAUCCCCCGGCGCCCGGCGGCUCGAGCCCGGGUAAGUCUAAAUAGUCUGCAUGCCGCCGGGCGCCAUGCCUGCAGGUCGACUCUAGAAAACAUG” was run?
A: Its binding signal is 4.72 log2 enrichment (interaction score).

Q: Which binding signal (PUM1 PUF domain R5-RFW) does the source give for “GGCUAGAACUAGUGGAUCCCCCGGCGCCCGGCGGCUCGAGCCCGGGUAAGUGUGAAUAGUCUGCAUGCCGCCGGGCGCCAUGCCUGCAGGUCGACUCUAGAAAACAUG” here?
A: The binding signal was 2.92 log2 enrichment (interaction score).

Q: And the binding signal (PUM1 PUF domain R5-KYA)?
A: The binding signal was 0.9 log2 enrichment (interaction score).

Q: With “GGCUAGAACUAGUGGAUCCCCCGGCGCCCGGCGGCUCGAGCCCGGGUAAGUGUAAAUUGUCUGCAUGCCGCCGGGCGCCAUGCCUGCAGGUCGACUCUAGAAAACAUG” as the sequence, how does the binding signal (PUM1 PUF domain R1-GCK) read?
A: Its binding signal is 1.58 log2 enrichment (interaction score).

Q: “GGCUAGAACUAGUGGAUCCCCCGGCGCCCGGCGGCUCGAGCCCGGGUAAGUGGAAAUAGUCUGCAUGCCGCCGGGCGCCAUGCCUGCAGGUCGACUCUAGAAAACAUG” was tested. Which binding signal (PUM1 PUF domain R6-SRD) did it give?
A: Its binding signal is 4.81 log2 enrichment (interaction score).
